Several values for one entry are separate records, joined by “and”; a condition that tells them apart may be missing. Equal entries are not always repeated. Some compounds were tested as several samples or in several runs, with calls that do not always agree. Activity calls are given as the source filed them. How the source made its calls: active means hit-call score of the fitted dose curve at least 0.9, where 1 is the maximum; inactive means score below 0.9.
Experiments:
[1] = read-out: Urokinase-type plasminogen activator receptor (uPAR), PLAUR (gene 5329); experiment: BSK_4H_uPAR: BioMAP Diversity Plus: 4H Assay for Urokinase-type plasminogen activator receptor (uPAR) Biomarker Activity (AID 2283030); conditions: primary human endothelial cells (HUVEC); actives raise or lower the signal
How it was run: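 HUVEC, 24 h post-dose; uPAR by ELISA; bidirectional fit vs DMSO baseline.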

[2] = read-out: Vascular endothelial growth factor receptor 2 (Homo sapiens) (UniProt P35968); experiment: BSK_4H_VEGFRII: BioMAP Diversity Plus: 4H Assay for Vascular endothelial growth factor receptor 2 (VEGFR2) Biomarker Activity (AID 2283031); conditions: primary human endothelial cells (HUVEC); actives raise or lower the signal;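 on AC50: cell-surface VEGFR2 protein level quantified by ELISA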
How it was run: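 HUVEC (human primary), 4H system; 24 h post-dose; VEGFRII by ELISA; bidirectional curve fit vs DMSO baseline; gain or loss of signal scored.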

[3] = read-out: Human Leukocyte Antigen - DR isotype (HLADR), HLA-DRA (gene 3122); experiment: BSK_BE3C_HLADR: BioMAP Diversity Plus: BE3C Assay for Human Leukocyte Antigen - DR isotype (HLADR) Biomarker Activity (AID 2283032); conditions: primary human bronchial epithelial cells; actives raise or lower the signal
How it was run: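 Human primary bronchial epithelial cells in the BE3C system were exposed to chemicals for 24 h, after which HLA-DR levels were quantified by ELISA. Activity was fitted bidirectionally, gain or loss of signal, against DMSO as negative control and baseline.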

[4] = read-out: Vascular cell adhesion molecule 1 (VCAM1), VCAM1 (gene 7412); experiment: BSK_4H_VCAM1: BioMAP Diversity Plus: 4H Assay for Vascular cell adhesion molecule 1 (VCAM1) Biomarker Activity (AID 2283033); conditions: primary human endothelial cells (HUVEC); actives raise or lower the signal
How it was run: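 Primary human umbilical vein endothelial cells were exposed to chemicals for 24 h, after which VCAM-1 was quantified by ELISA. Responses were fitted bidirectionally against DMSO as negative control and activity baseline.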

[5] = read-out: Interferon-gamma inducible Protein 10 (IP10), CXCL10 (gene 3627); experiment: BSK_BE3C_IP10: BioMAP Diversity Plus: BE3C Assay for Interferon-gamma inducible Protein 10 (IP10) Biomarker Activity (AID 2283034); conditions: primary human bronchial epithelial cells; actives raise or lower the signal
How it was run: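 Human primary bronchial epithelial cells were exposed to chemicals for 24 hours, after which IP-10 levels were measured by ELISA. Data were fitted bidirectionally against DMSO, which served as the negative control and activity baseline.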

[6] = read-out: Monokine induced gamma interferon (MIG), CXCL9 (gene 4283); experiment: BSK_BE3C_MIG: BioMAP Diversity Plus: BE3C Assay for Monokine induced gamma interferon (MIG) Biomarker Activity (AID 2283035); conditions: primary human bronchial epithelial cells; actives raise or lower the signal
How it was run: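 ELISA read-out of MIG in human lung bronchial epithelial primary cultures, 24 h post-dosing. Bidirectional curve fit vs DMSO baseline.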

[7] = read-out: Plasminogen activator inhibitor-1 (PAI1), SERPINE1 (gene 5054); experiment: BSK_BE3C_PAI1: BioMAP Diversity Plus: BE3C Assay for Plasminogen activator inhibitor-1 (PAI1) Biomarker Activity (AID 2283037); conditions: primary human bronchial epithelial cells; actives raise or lower the signal
How it was run: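 Human primary bronchial epithelial cells were exposed to chemical for 24 h, then PAI-1 was quantified by ELISA. Activity was fitted bidirectionally relative to the DMSO negative control baseline.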

[8] = read-out: urokinase plasminogen activator (uPA), PLAU (gene 5328); experiment: BSK_BE3C_uPA: BioMAP Diversity Plus: BE3C Assay for urokinase plasminogen activator (uPA) Biomarker Activity (AID 2283038); conditions: primary human bronchial epithelial cells; actives raise or lower the signal
How it was run: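 ELISA read-out of uPA in human lung primary bronchial epithelial cultures, 24 h post-dosing. Gain or loss of signal fitted bidirectionally relative to DMSO baseline; cytotoxicity checked in parallel cultures via SRB total protein stain.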

[9] = read-out: Urokinase-type plasminogen activator receptor (uPAR), PLAUR (gene 5329); experiment: BSK_BE3C_uPAR: BioMAP Diversity Plus: BE3C Assay for Urokinase-type plasminogen activator receptor (uPAR) Biomarker Activity (AID 2283039); conditions: primary human bronchial epithelial cells; actives raise or lower the signal
How it was run: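 Primary human bronchial epithelial cells were dosed with chemical and harvested 24 h later; uPAR was quantified by ELISA. Activity was fitted bidirectionally against DMSO as negative control and baseline.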

[10] = read-out: Transforming growth factor beta 1 (TGFb1), TGFB1 (gene 7040); experiment: BSK_BE3C_TGFb1: BioMAP Diversity Plus: BE3C Assay for Transforming growth factor beta 1 (TGFb1) Biomarker Activity (AID 2283036); conditions: primary human bronchial epithelial cells; actives raise or lower the signal
How it was run: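 Human primary bronchial epithelial cells (BE3C system) were dosed with chemical and TGF-b1 levels measured by ELISA at 24 h. Activity was fitted bidirectionally relative to DMSO negative control as baseline.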

Measured: AC50

FC(F)(F)C(F)(F)C(F)(F)C(F)(F)C(F)(F)C(F)(F)CCS
not listed: [10]
inactive: all other assays above

OCCCC(F)(F)C(F)(F)C(F)(F)F
not listed: [10]
inactive: all other assays above

CCCCNc1ccccc1
not listed: [8]
inactive: all other assays above

OCC(F)(F)C(F)(F)C(F)(F)C(F)(F)C(F)(F)C(F)(F)F
inactive: [1] | [2] | [3] | [4] | [5] | [7] | [9]
active: [1] 47.8 µM | [3] 41.7 µM | [6] 45.1 µM and 54.8 µM

CCCCCCC(C)OC(=O)CCCCC(=O)OC(C)CCCCCC (centres undefined)
inactive: all assays above

FC(F)(I)C(F)(F)C(F)(F)C(F)(F)I
inactive: [1] | [2] | [6] | [7] | [9]
active: [1] 50.3 µM and 57.1 µM | [2] 18.7 µM and 45.2 µM | [3] 49.2 µM and 46.2 µM and 46.8 µM | [4] 22.9 µM and 53.8 µM and 54.1 µM | [5] 58.2 µM and 46.9 µM and 54.8 µM | [6] 48.9 µM | [7] 50.8 µM | [9] 51.1 µM and 47.9 µM

N=C(N)C(F)(F)C(F)(F)C(F)(F)C(F)(F)C(F)(F)C(F)(F)C(F)(F)F
inactive: [1] | [2] | [3] | [5] | [6] | [7] | [8] | [9]
active: [3] 43.1 µM | [4] 21.1 µM and 44.1 µM | [5] 48.6 µM

CCc1c(Br)c(Br)c(Br)c(Br)c1Br
not listed: [8]
inactive: all other assays above

C#C[C@]1(O)CC[C@H]2[C@@H]3CCc4cc(OC)ccc4[C@H]3CC[C@@]21C
active: [3] 6.9 µM
not listed: [8]
inactive: all other assays above

Oc1ccc(Nc2ccccc2)cc1
inactive: [2] | [3] | [6] | [9]
active: [1] 3.14 µM | [4] 20 µM | [5] 3.97 µM | [10] 5.46 µM | [7] 7.39 µM

CC(CCl)OP(=O)(OC(C)CCl)OC(C)CCl (centres undefined)
inactive: all assays above

O=C(O)C(F)(F)C(F)(F)C(F)(F)C(F)(F)C(F)(F)C(F)(F)C(F)(F)C(F)(F)C(F)(F)C(F)(F)C(F)(F)C(F)(F)C(F)(F)F
inactive: [1] | [2] | [3] | [4] | [5] | [6] | [7] | [9]
active: [2] 0.932 µM

CCCCCCCOC(=O)c1ccccc1C(=O)OCCCCCCC
active: [1] 4.08 µM
not listed: [8]
inactive: all other assays above

Nc1ccc([N+](=O)[O-])cc1O
active: [9] 20 µM
not listed: [8]
inactive: all other assays above

NC(=O)C(F)(F)C(F)(F)C(F)(F)C(F)(F)F
inactive: [1] | [2] | [3] | [4] | [5] | [6] | [7] | [9]
active: [7] 4.8 µM

CCCCOCCOCCOC(=O)CCCCC(=O)OCCOCCOCCCC
inactive: all assays above

Cc1ccc(S(=O)(=O)OCC(F)(F)C(F)(F)C(F)(F)C(F)(F)C(F)(F)C(F)F)cc1
inactive: [1] | [2] | [3] | [4] | [5] | [6] | [7] | [9]
active: [1] 46 µM

C=CC(=O)OCC(F)(F)C(F)(F)C(F)(F)C(F)(F)COC(=O)C=C
active: [1] 57.8 µM and 55.1 µM | [2] 9.64 µM | [3] 40.4 µM and 42.4 µM | [4] 25.5 µM and 24 µM | [5] 45.1 µM and 45.8 µM | [6] 44.1 µM and 46.5 µM | [8] 8.4 µM and 8.81 µM | [9] 21.5 µM
inactive: [2] | [7] | [9]

C=CC/C=C/C/C=C/C/C=C/C
inactive: all assays above

O=P(O)(O)OCCC(F)(F)C(F)(F)C(F)(F)C(F)(F)C(F)(F)C(F)(F)F
active: [4] 6.01 µM
inactive: [1] | [2] | [3] | [4] | [5] | [6] | [7] | [8] | [9]

CO[Si](OC)(c1ccccc1)c1ccccc1
active: [5] 26.6 µM
inactive: all other assays above

O=C(Cl)C(F)(F)C(F)(F)C(F)(F)C(F)(F)C(F)(F)C(F)(F)C(F)(F)C(F)(F)F
inactive: [1] | [2] | [4] | [7]
active: [2] 30 µM | [3] 50 µM and 48.6 µM and 50.7 µM | [5] 39.8 µM and 36.6 µM and 44.6 µM | [6] 55.3 µM and 46.6 µM and 46.1 µM | [9] 47.8 µM and 53.7 µM and 48.4 µM

CCN(CC)c1ccc2c(C)cc(=O)oc2c1
not listed: [8]
inactive: all other assays above

CCc1ccc(C(c2ccc(CC)cc2)C(Cl)Cl)cc1
active: [1] 32.3 µM | [2] 13.1 µM | [3] 13.6 µM | [4] 28.5 µM | [5] 20 µM | [7] 20 µM
inactive: [6] | [10] | [8] | [9]

O=C(O)C(F)(F)C(F)(F)OC(F)(F)F
active: [2] 2.45 µM
inactive: [1] | [2] | [3] | [4] | [5] | [6] | [7] | [9]

O=C(O)C(F)(F)C(F)(F)C(F)(F)C(F)(F)C(F)(F)C(F)(F)C(F)(F)C(F)(F)Cl
inactive: [1] | [2] | [4]
active: [3] 18.2 µM and 17.6 µM | [4] 56.8 µM | [5] 18.3 µM and 17.9 µM | [6] 46.6 µM and 46.5 µM | [7] 18 µM and 12.2 µM | [9] 48.6 µM and 44.4 µM

FC(F)(F)C(F)(F)C(F)(F)C(F)(F)C(F)(F)CCI
not listed: [10]
inactive: all other assays above

CCCCCCCCCCCCCCCC[N+](C)(C)Cc1ccccc1
active: [1] 5.78 µM | [2] 38.8 µM | [3] 2.19 µM | [4] 1.78 µM | [5] 2.47 µM | [6] 10 µM | [10] 20 µM | [7] 20 µM | [8] 13.2 µM | [9] 9.42 µM

CS(C)(=O)=O
not listed: [8]
inactive: all other assays above

O=C(O)C(F)(F)C(F)(F)C(F)F
not listed: [10]
inactive: all other assays above

FC1CC(F)(F)C(F)(F)C1(F)F (centres undefined)
not listed: [10]
inactive: all other assays above

CC(=O)Nc1ccc(N=Nc2cc(C)ccc2O)cc1
active: [5] 29.7 µM
not listed: [8]
inactive: all other assays above

FC(F)(F)C(F)(F)CNCC(F)(F)C(F)(F)F
not listed: [10]
inactive: all other assays above

From PubChem BioAssay (EPA / NIEHS)
